Screens deposited in PubChem BioAssay by National Center for Advancing Translational Sciences (NCATS).
This is a sample that favours compounds with a hit; in the whole collection about 1.4% have one here.
AMA1-RON2 inh – disrupts binding of P. falciparum AMA1 to RON2; AlphaScreen AMA1-biotinylated RON2 peptide binding; Potency, µM (doses to about 58.2 µM), for the others: at the highest dose activity change, negative = inhibition, most hits filed as inhibitors; 0.2% of 360,000 active;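 further: 0% = vehicle wells and -100% = peptide control; nearly all actives have a fitted effect of over 45% in size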
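AMA1 (3D7) with his tag at 25 nM final met compounds first, then biotinylated RON2 peptide at 25 nM; detection used donor plus acceptor beads, 10 µg/mL apiece, read by AlphaScreen after 30 min at room temperature.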
VACV mCherry inh – vaccinia inhibition (mCherry reporter). 0.63% of 310,000 active. Vaccinia virus mCherry reporter infection, fluorescence. Potency, µM (series often up to 36.5 µM), for the others: top-dose activity change, negative = inhibition, hits mostly inhibitors; calls by dose curve; tested in A549 cells; further: on the % scale 0 is the no-effect control and ±100 the full control effect; nearly all actives have a fitted effect of over 35% in size
Vaccinia Venus – inhibitors of vaccinia virus (Venus reporter); Vaccinia virus Venus reporter expression, fluorescence; Potency, µM (doses to about 36.5 µM), for the others: top-dose activity change, negative = inhibition, actives largely listed as inhibitors; 0.46% of 330,000 active; calls by dose curve; tested in A549 cells; further: on the % scale 0 is the no-effect control and ±100 the full control effect; nearly all actives have a fitted effect of over 30% in size
SARS PLP yeast – blocks SARS-CoV papain-like protease in a yeast assay; S. cerevisiae expressing SARS-CoV PLpro, growth rescue; Potency, µM (series often up to 32.9 µM), for the others: at the highest dose activity, positive = growth rescue, hits mostly activators; 0.19% of 330,000 active; calls by dose curve; further: 0% is about no effect; nearly all actives have a fitted effect of over 55% in size
AmpC detergent – blocks E. coli AmpC beta-lactamase in detergent assay. AmpC hydrolysis of nitrocefin, absorbance 480 nm, 0.01% Triton. AID 485294. 0.041% of 370,000 active. Potency, µM (top dose mostly 114 µM), without a hit: at the top dose activity change, negative = inhibition, most hits filed as inhibitors. P00811;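 further: 0% = no-compound wells and -100% = no-enzyme wells; nearly all actives have a fitted effect of over 25% in size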
Target sequence (P00811 whole entry, looked up): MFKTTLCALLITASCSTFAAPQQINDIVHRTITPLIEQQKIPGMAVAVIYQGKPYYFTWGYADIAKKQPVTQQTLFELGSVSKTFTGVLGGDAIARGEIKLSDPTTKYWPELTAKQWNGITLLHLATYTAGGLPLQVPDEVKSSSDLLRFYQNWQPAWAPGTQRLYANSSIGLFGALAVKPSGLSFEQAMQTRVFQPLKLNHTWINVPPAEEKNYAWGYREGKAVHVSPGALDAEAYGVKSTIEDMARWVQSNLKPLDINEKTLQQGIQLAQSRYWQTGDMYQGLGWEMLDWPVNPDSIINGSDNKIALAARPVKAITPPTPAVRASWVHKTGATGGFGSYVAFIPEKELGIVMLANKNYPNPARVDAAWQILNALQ
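AmpC (5.3 nM in the dispensed reagent) in 20 mM phosphate pH 7.0 with 0.01% (detergent screen) or 0.0001% Triton X-100 was preincubated with compounds for 15 min at room temperature. Nitrocefin was then added from an 800 uM solution, and hydrolysis was followed at 480 nm.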
AmpC no deterg – AmpC beta-lactamase inhibition without detergent. P00811. AmpC nitrocefin hydrolysis, absorbance 480 nm, 0.0001% Triton. Potency, µM (doses to about 57.1 µM), for inactives: at the top dose activity change, negative = inhibition, usual class: inhibitors. 0.52% of 330,000 active;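 further: plate controls were no compound for no effect and no enzyme for full effect; nearly all actives have a fitted effect of over 20% in size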
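20 mM phosphate pH 7.0 + 0.01% (detergent screen) or 0.0001% Triton X-100; 5.3 nM AmpC reagent; cpd preinc 15 min RT; nitrocefin (800 uM stock) to start; A480 q20 s × 4 min; Activity was normalised to no-enzyme and no-compound control wells.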
* marks the source's active call; other numbers are inactive results; i = inactive; ? = inconclusive; · = not tested or not shown; [ ] = remark or other dose. Unless noted, the call rests on the fitted dose curve; in most records, active means well fitted curve in the direction sought with a large enough effect; inconclusive means small, poorly fitted or top-dose-only effect, or another doubt; inactive means no such curve, though single readings can be large; an effect the other way counts as inactive or inconclusive. Potency means the concentration at half of the fitted maximal effect.

SMILES	AMA1-RON2 inh	VACV mCherry inh	Vaccinia Venus	SARS PLP yeast	AmpC detergent	AmpC no deterg
CCCCC(=O)NC(c1ccccc1Cl)c1ccc2cccnc2c1O (stereo not drawn)	134%	·	·	?	-12%	-39%
CCCCn1c(N)c(N(CC(C)C)C(=O)CN2C(=O)NC3(CC(C)CC(C)(C)C3)C2=O)c(=O)[nH]c1=O (stereo not drawn)	-10%	-2%	-13%	3%	-10%	35µM*
CC12CCC(C(=O)N(CSC(=S)N/N=C\c3ccccc3)C1=O)C2(C)C (stereo not drawn)	77%	-20%	-15%	10µM*	?	-54%
Cc1cccc2nc(CNC(=O)CN3Cc4cc(Cl)ccc4OC(C)C3)cn12 (stereo not drawn)	·	-11%	0%	·	·	·
COc1ccc(N2CCN(CC(O)COc3ccc(C)cc3C)CC2)cc1 (stereo not drawn)	25µM*	?	-1%	-1%	0%	62%
N#CCCN1CCN(S(=O)(=O)c2ccc(S(=O)(=O)NCc3ccccc3)cc2)CC1	-1%	·	·	-6%	?	10µM*
CCc1ccccc1NC(=O)Cn1c(-c2nonc2N)nc2ccccc21	·	6%	3%	·	16%	·
NC(=S)N/N=C/c1ccc(-c2cccc([N+](=O)[O-])c2)o1	25%	4.5µM*	5µM*	14%	-8%	-31%
Cc1cccc2c(Nc3ccc4c(c3)OCO4)nc(CN3CCC(N4CCCCC4)CC3)nc12	·	i	-12%	·	·	·
CCCSc1nnc(NC(=O)Nc2ccc(F)cc2)s1	-1%	·	7.9µM*	-16%	-1%	-23%
O=C(COC(=O)c1ccc(NS(=O)(=O)c2cccs2)cc1O)Nc1nc2ccccc2s1	-7%	·	·	1%	1%	1.6µM*
COc1ccc(C)cc1NC(=O)C(Sc1nnc(Nc2ccccc2F)s1)c1ccccc1 (stereo not drawn)	-17%	-12%	-29%	-4%	-8%	3.5µM*
CCCC(=O)NC(C)c1nc2ccccc2[nH]1 (stereo not drawn)	8%	-9%	4%	10%	-3%	-4%
COc1ccc(NC(=O)C(Cl)=C(Cl)Cl)cn1	-17%	-15%	-3%	2%	?	-10%
Cc1nnc(N/N=C/c2ccccc2O)n1N	46%	?	?	-4%	5%	-8%
COC(=O)c1ccccc1NC1c2ccccc2C(=O)N1c1cccnc1 (stereo not drawn)	47%	3%	1%	0%	?	7.1µM*
CCCCC(=O)NC(c1ccco1)c1cc(Cl)c2cccnc2c1O (stereo not drawn)	30%	13µM*	?	1%	-4%	77%
CCC1(C2CCN(Cc3cccc(Cl)c3)CC2)NC(=O)N(CC2COc3ccccc3O2)C1=O (stereo not drawn)	·	-21%	-17%	·	·	·
CCN(CC)C(=O)C1=C(C)N(Cc2ccc(C(C)(C)C)cc2)C(=O)C(CC(=O)NC(c2ccccc2)c2ccccc2)C1 (stereo not drawn)	-13%	?	13µM*	·	·	·
Cc1ccc(NC(=O)c2oc3ccccc3c2NC(=O)C2CCCCC2)cc1	·	-10%	-6%	·	10%	·
O=C(NCC1Cc2cccc(-c3cnccn3)c2O1)c1ccc2c(c1)OCCO2 (stereo not drawn)	·	-14%	-8%	·	·	·
C/C(=N\Nc1ncnc2sc(C)c(C)c12)c1ccccn1	-25%	5µM*	-21%	-15%	6%	70%
COc1ccc(NC(=O)Cn2cc(S(=O)(=O)c3ccccc3)c(=O)c3cc(C)ccc32)cc1Cl	·	3%	-1%	·	-1%	·
O=C(Nc1ccccc1)Nc1ncc([N+](=O)[O-])s1	-23%	10µM*	?	-4%	-14%	-21%[11.4 µM]
O=S(=O)(c1ccc(F)cc1)N1CCC(N2CCCC2)CC1	-14%	-3%	-15%	4%	?	-18%
SMILES	AMA1-RON2 inh	VACV mCherry inh	Vaccinia Venus	SARS PLP yeast	AmpC detergent	AmpC no deterg
CCN1C/C(=C/c2ccc(N3CCOCC3)cc2)C(=O)/C(=C/c2ccc(N3CCOCC3)cc2)C1	-29%	11µM*	56%	4%	3%	215%
CCN(CC)S(=O)(=O)c1ccc(-c2nnc(SCc3nnc(-c4ccc(C)cc4)o3)o2)cc1	-13%	0.0011µM*	?	1%	-12%	-12%
CC(=O)CCC(C)=O	-2%	13µM*	?	-11%	3%	3%
Cc1sc2nc(CN(C(=O)c3cccs3)C3CCCC3)[nH]c(=O)c2c1C	-21%	?	?	6%	-2%	-13%
CCN(CC)S(=O)(=O)c1ccc(N2CCCCC2)c(NC(=O)/C(C#N)=C/c2ccc(OC)cc2)c1	1%[11.6 µM]	-16%	-4%	7%	-2%	4µM*
Oc1ccccc1CNc1ccc(Br)cn1	5%	·	14µM*	-4%	-1%	-30%
COc1ccc(OC)c(C2C(C(N)=O)=C(C)Nc3nc(CCCO)nn32)c1 (stereo not drawn)	9%	i	-8%	6%	?	1.6µM*
c1ccc(CN2CCN(C3=Nc4cccc5cccc3c45)CC2)cc1	?	-26%	-12%	1%	0%	51%
CNCc1ccccc1Sc1cc(O)ccc1O	11µM*	?	-6%	-39%	?	-33%
O=C(Cc1ccccc1Cl)NO	·	-23%	-16%	·	·	·
CCC(=O)NCCCCCCNC(=O)CC	19%	-6%	-2%	-9%	?	-6%
Cc1ccc(O)c(NC(=O)CSc2n[nH]c(-c3ccccc3)n2)c1	-3%	·	·	9%	12%	-50%
NC(=O)c1cccn1-c1ncc(C(F)(F)F)cc1Cl	6%	-9%	4%	1%	-12%	-18%
CC1C(C#N)=C(N)OC2=C1C(=O)CC(C)(C)C2 (stereo not drawn)	-4%	·	·	4%	-3%	-2%
CC(C)(C)OC(=O)N[C@@H](Cc1ccccc1)c1nnc(S(=O)(=O)Cc2ccccc2)o1	·	·	·	-42%	18µM*	?
Cc1ccc(NC(=O)Cn2c(/C=C/c3ccccc3)nc3ccccc32)cc1C	-2%	·	·	-26%	4%	8.9µM*
COc1cccc2ccc(CN3CCC4(CC3)c3ccccc3[C@@H](NC(=O)c3ccccc3)[C@@H]4O)nc12	·	-12%	3%	·	·	·
Cc1cc(C)c(O)c(CN(C)Cc2cc(Cl)cc(Cl)c2O)c1	34%	2.8µM*	?	·	·	·
CCc1nc2cc(C(=O)N(C)CC3CCCN(C)C3)cc(NC(=O)c3ccccc3OC)c2n1C (stereo not drawn)	·	-10%	-8%	·	·	·
